Test results: PubChem BioAssay (EPA / NIEHS)
Results filed as inconclusive are left out. Calls of active or inactive are those of the source. The calls were made as follows: active = hit-call score of the fitted dose curve at least 0.9, where 1 is the maximum; inconclusive = response in the unintended direction; inactive = score below 0.9.

System: not listed separately
Experiment: ATG_GAL4_TRANS: Attagene TRANS-FACTORIAL HepG2 Assay for GAL4 (Internal Marker) (AID 2282976)
Details: HepG2 Attagene TRANS GAL4 internal marker reporter
In short: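 Liver HepG2 line bearing multiplexed GAL4-UAS reporter constructs; 24 h chemical treatment. Transcripts were quantified as fluorescent fragments on capillary electrophoresis after RT-PCR and HpaI cut, with activity fitted upward from DMSO.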
With `Clc1ccc(C(c2ccc(Cl)cc2)C(Cl)Cl)cc1` the outcome was “inactive”. With `[As]#[In]` the outcome was “inactive”. In the case of `CN(C)C(=O)Nc1ccc(Cl)cc1`, the outcome is reported as “inactive”. With `CCC(C)c1ccc(O)cc1` (configuration not stated) the outcome was “inactive”. In the case of `c1ccc(N=Nc2ccccc2)cc1`, the outcome is reported as “inactive”. In the case of `O=P(OCCCl)(OCCCl)OCCCl`, the outcome is reported as “inactive”. For `c1ccc2c(c1)-c1cccc3cccc-2c13`, the outcome was “inactive”. For `CCCSC(=O)N(CCC)CCC`, the outcome was “inactive”. For `O=[N+]([O-])c1ccc(Oc2ccc(Cl)cc2Cl)cc1`, the outcome was “inactive”. In the case of `CC(C)(C)C(O)(CCc1ccc(Cl)cc1)Cn1cncn1` (configuration not stated), the outcome is reported as “inactive”. For `N#CC(Br)Br`, the outcome was “inactive”. With `CC(C)N(Cc1ccccc1)C(=O)C(C)(C)C` the outcome was “inactive”.

Target: Estrogen-related receptor gamma (Homo sapiens) (UniProt P62508)
Sequence (P62508 whole entry, looked up): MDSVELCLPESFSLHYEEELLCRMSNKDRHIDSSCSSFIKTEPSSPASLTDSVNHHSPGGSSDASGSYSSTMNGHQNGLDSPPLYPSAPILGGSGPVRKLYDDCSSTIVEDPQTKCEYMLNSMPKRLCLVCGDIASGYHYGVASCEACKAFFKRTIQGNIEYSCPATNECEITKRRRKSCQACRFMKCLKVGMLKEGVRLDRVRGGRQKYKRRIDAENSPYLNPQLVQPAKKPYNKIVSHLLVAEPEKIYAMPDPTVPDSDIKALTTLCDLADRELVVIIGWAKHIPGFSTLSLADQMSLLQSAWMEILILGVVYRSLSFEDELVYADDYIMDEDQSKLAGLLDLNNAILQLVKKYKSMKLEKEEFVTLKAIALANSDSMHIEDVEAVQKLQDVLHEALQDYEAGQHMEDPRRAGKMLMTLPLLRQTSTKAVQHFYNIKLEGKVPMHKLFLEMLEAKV
Experiment: ATG_ERRg_TRANS: Attagene TRANS-FACTORIAL HepG2 Assay for human Estrogen-Related Receptor gamma (ERRg) (AID 2282977);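 also: hits increase reporter signal over DMSO so potencies reflect activators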
Details: HepG2 Attagene TRANS reporter, ERRg transactivation
In short: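 HepG2 cells transiently transfected with multiplexed GAL4-UAS reporter units and chimeric NR-Gal4 constructs were exposed to test chemicals for 24 h. Reporter mRNA was measured by RT-PCR, 6-FAM primer extension, HpaI digestion and capillary electrophoresis; gain-of-signal versus DMSO.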
With `Cc1cc(N=Nc2ccccc2C)ccc1N` the outcome was “inactive”. In the case of `CCC(C)c1ccc(O)cc1` (configuration not stated), the outcome is reported as “inactive”. In the case of `CCNS(=O)(=O)C(F)(F)C(F)(F)C(F)(F)C(F)(F)C(F)(F)C(F)(F)C(F)(F)C(F)(F)F`, the outcome is reported as “inactive”. With `Cc1ccc(N=C=O)cc1N=C=O` the outcome was “inactive”. For `Nc1ccc(Oc2ccc(N)cc2)cc1`, the outcome was “inactive”.
